Screening results: PubChem BioAssay, Broad Institute
Many of the other results were omitted from the sample, so hits are more common in it than they were.
NSD2 block = inhibitors of human NSD2, primary screen, biochemical, plate reader, single point; AID 624260, 2012; Histone-lysine N-methyltransferase NSD2 (Homo sapiens), O96028; inhibition, % at 12.5 µM; NSD2-SET H3K36me1 DELFIA fluorescence; 44,000 tested, 0.07% active; in the data active means inhibition above about 54%, passing the limit was not always enough;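 further: inhibitors reduce the monomethyl H3K36 fluorescence signal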
Each line names hits and unclear results; the compound was inactive in the other large screens.

CN1C(=O)C2C=CC=CC2N=C1SCc1ccccc1F (configuration not stated)	none
Cc1ccc(C(=O)CC(C(=O)c2ccc(C(F)(F)F)cc2)c2cccs2)cc1 (configuration not stated)	none
COC(=O)C1=CO[C@@H](O[C@@H]2O[C@H](CO)[C@@H](O)[C@H](O)[C@H]2O)[C@@H]2[C@@H](C)[C@@H](O)[C@@H](OC(=O)/C=C/c3ccc(O)c(O)c3)[C@H]12	none
CCc1ccnc(NC(=O)CC2(CC(=O)O)CCCCC2)c1	none
COc1ccc(OC)c2c(C)cc(Cl)nc12	none
C#CCOc1ccc(/C=N/NC(=O)c2cccc(C(=O)NO)c2)cc1	none
O=C1O[C@H](c2ccccc2)[C@H](c2ccccc2)N2[C@H]1[C@@H](C(=O)NC[C@H](O)c1ccccc1)[C@]1(C(=O)Nc3ccc(C#CCCO)cc31)[C@H]2c1ccccc1OCCO	none
O=C1CC(c2ccc(O)cc2)Oc2cc(O[C@@H]3O[C@H](CO)[C@@H](O)[C@H](O)[C@H]3O)cc(O)c21 (some centres not stated)	none
NC(=O)COc1ccccc1/C=N/NC(=O)c1ccc(C(=O)NO)cc1	none
CC1(C)CC[C@]2(C(=O)O[C@@H]3O[C@H](CO)[C@@H](O)[C@H](O)[C@H]3O)CC[C@]3(C)C(=CCC4[C@@]5(C)C[C@@H](O)[C@H](O)C(C)(C)C5CC[C@]43C)C2[C@@H]1O (some centres not stated)	none
COc1c(OC2OC(CO)C(O)C(O)C2O)cc(O)c2c1OC(c1ccccc1)CC2=O (configuration not stated)	none
C/C(=C\C(=O)O)CCC1C(C)(O)CCC2C(C)(CO)CCCC12C (configuration not stated)	none
COC(=O)C1=CO[C@@H](O[C@@H]2O[C@H](CO)[C@@H](O)[C@H](O)[C@H]2O)[C@H]2[C@@H]1[C@H](OC(C)=O)C[C@]2(C)O	none
O=C(O)CCCC[C@@H]1SC[C@@H]2NC(=O)N[C@@H]21	NSD2 block 104.9
C[C@@H]1O[C@@H](O[C@@H]2[C@@H](O)[C@H](OC(=O)[C@]34CCC(C)(C)CC3C3=CCC5[C@@]6(C)CC[C@H](OC7OC(CO)C(OC8OCC(O)C(O)C8O)C(O)C7O)C(C)(C)C6CC[C@@]5(C)[C@]3(C)CC4O)O[C@H]2CO)[C@H](O)[C@H](O)[C@H]1O[C@H]1OC[C@](O)(CO)[C@H]1O (some centres not stated)	none
CC1(C)CC[C@]2(C(=O)O[C@@H]3O[C@H](CO)[C@@H](O)[C@H](O)[C@H]3O)CC[C@]3(C)C(=CCC4[C@@]5(C)C[C@@H](O)[C@H](O)[C@@](C)(CO)C5[C@H](O)C[C@]43C)C2C1 (some centres not stated)	none
Cc1ccc(C(O)COC2=NCNc3cc(Cl)ccc32)cc1 (configuration not stated)	none
COC(=O)C1=COC(O[C@@H]2O[C@H](CO)[C@@H](O)[C@H](O)[C@H]2O)[C@H]2[C@@H]1[C@H](OC(=O)CCc1ccc(O)cc1)C[C@]2(C)O (some centres not stated)	none
O=C(CCCCC(=O)N/N=C/c1ccncc1Br)NO	none
NC(=O)COc1ccc(/C=N/NC(=O)c2ccc(C(=O)NO)cc2)cc1	none
C[C@@H]1O[C@@H](O[C@@H]2[C@@H](O)[C@H](O[C@@H]3[C@@H](O)[C@@H](O)[C@H](O[C@H]4[C@H](OC(=O)[C@]56CCC(C)(C)C[C@H]5C5=CCC7[C@@]8(C)C[C@H](O)[C@H](O[C@@H]9O[C@H](C(=O)O)[C@@H](O)[C@H](O)[C@H]9O)[C@@](C)(CO)C8[C@H](O)C[C@@]7(C)[C@]5(C)C[C@H]6O)O[C@@H](CO)[C@@H]4O)O[C@H]3C)OC[C@H]2O)[C@H](O)[C@H](O)[C@H]1O (some centres not stated)	NSD2 block 73.9
COC(=O)C1=COC(OC2OC(CO)C(O)C(O)C2O)C2C1C=CC2(O)CO (configuration not stated)	NSD2 block 60.2
CC1=CC(=O)C2C(C)(C)CC(O)CC2(C)C1(O)CO (configuration not stated)	none
N#CCN(CC#N)C(=O)C(Sc1ccccc1)c1ccccc1 (configuration not stated)	none
C/C(=C\C=C\[C@@H](C)[C@H]1CC[C@@]2(C)[C@@H]3CCC4C(C)(C)[C@@H](O[C@@H]5O[C@H](CO)[C@@H](O[C@@H]6O[C@@H](C)[C@H](O)[C@@H](O)[C@H]6O)[C@H](O)[C@H]5O[C@@H]5O[C@H](CO[C@@H]6O[C@H](CO)[C@@H](O)[C@H](O)[C@H]6O)[C@@H](O)[C@H](O)[C@H]5O[C@@H]5O[C@@H](C)[C@H](O)[C@@H](O)[C@H]5O)CC[C@@]45C[C@@]35CC[C@]12C)C(=O)N[C@@H]1C(=O)O[C@H](C)[C@@H]1C (some centres not stated)	none
CC1=CC[C@@]2(C)CC[C@@](O)(C(C)C)[C@@H]2[C@@H](O)C1	none
CC1=CC(=O)CC2C1(C)CCC(C)C2(C)CCC(C)CC(=O)O (configuration not stated)	none
